Measurements as given in the antibiotic and cytotoxicity screens of Wong et al. (2023).
Screen size: about 39,000 compounds; about 3,300 (8.5%) were called active. What follows is part of a selection rich in actives, with near analogues and random picks from the rest.

tested on: HepG2; experiment: cytotoxicity call (relative viability < 0.9); settings: 10 µM

SMILES	cytotoxicity call
Cc1ccc(NC2=CC(=O)C[C@H](c3ccc(Cl)cc3)C2)cc1	inactive
C[C@H](CO)N1C[C@H](C)[C@H](CN(C)C(=O)Nc2cccc(C(F)(F)F)c2)OCc2ccccc2-c2ccccc2C1=O	inactive
C[C@H]1CN([C@@H](C)CO)C(=O)c2cc(NC(=O)CCC(F)(F)F)ccc2O[C@@H]1CN(C)Cc1ccc(Oc2ccccc2)cc1	inactive
Cc1noc(C)c1S(=O)(=O)Nc1ccc2c(c1)C(=O)N([C@@H](C)CO)C[C@@H](C)[C@@H](CN(C)C(=O)Nc1ccc(F)cc1)OCCCC[C@@H](C)O2	inactive
CN(C)c1nc(N)nc(CSc2nnnn2C)n1	inactive
C[C@H](CO)N1C[C@H](C)[C@@H](CN(C)Cc2ccncc2)OCCCC[C@H](C)Oc2ccc(NC(=O)C3CCCCC3)cc2C1=O	inactive
C[C@H]1CN([C@@H](C)CO)C(=O)c2c(c3ccccc3n2C)-c2ccccc2CO[C@@H]1CN(C)C(=O)Nc1ccccc1C(F)(F)F	inactive
C[C@@H]1CN([C@H](C)CO)C(=O)c2cc(NS(=O)(=O)c3ccc(F)cc3)ccc2O[C@H]1CN(C)Cc1ccc(-c2ccccc2)cc1	active
COc1ccc(S(=O)(=O)Nc2ccc3c(c2)C(=O)N([C@@H](C)CO)C[C@H](C)[C@@H](CN(C)Cc2ccc(C(F)(F)F)cc2)OCCCC[C@H](C)O3)cc1	inactive
C[C@@H]1CN([C@H](C)CO)C(=O)c2cc(NC(=O)Nc3ccc4c(c3)OCO4)ccc2O[C@H]1CN(C)Cc1ccc(-c2ccccc2)cc1	active
COc1ccc(cc1)S(=O)(=O)N1CC[C@]2(CC1)CN([C@@H](CO)c1c2c2ccc(cc2n1C)OC)C(=O)CN(C)C	inactive
C[C@@H]1CN([C@H](C)CO)C(=O)c2cc(NC(=O)Nc3ccc(F)cc3)ccc2O[C@@H](C)CCCCO[C@H]1CN(C)Cc1ccc(Cl)c(Cl)c1	active
C[C@@H]1CCCCO[C@@H](CN(C)S(=O)(=O)c2cn(C)cn2)[C@@H](C)CN([C@H](C)CO)C(=O)c2cc(NS(=O)(=O)c3ccccc3)ccc2O1	inactive
Cc1ccc(S(=O)(=O)N2C[C@@H](O)COC[C@@H]3O[C@@H](CC(=O)NCc4ccc5c(c4)OCO5)CC[C@H]32)cc1	inactive
Cc1ccc(S(=O)(=O)N[C@@H](Cc2ccccc2)C(=O)NCCn2cc(C(=O)NO)nn2)cc1	inactive
C[C@H](CO)N1C[C@H](C)[C@H](CN(C)C(=O)Nc2ccc3c(c2)OCO3)Oc2ccc(NS(C)(=O)=O)cc2CC1=O	inactive
COc1ccc(S(=O)(=O)Nc2ccc3c(c2)C(=O)N([C@@H](C)CO)C[C@@H](C)[C@@H](CN(C)Cc2ccc4c(c2)OCO4)OCCCC[C@H](C)O3)cc1	inactive
C[C@@H]1CN([C@@H](C)CO)C(=O)c2cccc(NC(=O)CCCCCC(=O)Nc3ccccc3N)c2O[C@H]1CN(C)C(=O)Nc1ccccc1	inactive
C[C@H](O)[C@H](O)[C@@H](O)[C@@H](O)/C=N/NC(=O)c1cccc(C(=O)NO)c1	inactive
C[C@@H]1CCCCO[C@@H](CN(C)C(=O)CCC(F)(F)F)[C@@H](C)CN([C@@H](C)CO)C(=O)c2cc(NS(=O)(=O)c3ccc(F)cc3)ccc2O1	inactive
C[C@H]1CN([C@@H](C)CO)C(=O)c2cc(NC(=O)Nc3ccc(C(F)(F)F)cc3)ccc2O[C@@H]1CN(C)Cc1ccccc1	inactive
Cc1noc(C)c1NC(=O)Nc1cccc2c1O[C@@H](CN(C)Cc1ccc(Oc3ccccc3)cc1)[C@H](C)CN([C@@H](C)CO)C2=O	inactive
C[C@@H]1CN([C@H](C)CO)C(=O)Cc2cc(NC(=O)Cn3cnnn3)ccc2O[C@H]1CN(C)C(=O)Nc1ccc2c(c1)OCO2	inactive

SMILES	cytotoxicity call
C[C@@H]1CCCCO[C@H](CN(C)Cc2ccc3c(c2)OCO3)[C@H](C)CN([C@@H](C)CO)C(=O)c2cc(NC(=O)NC3CCCCC3)ccc2O1	active
Cc1ccc(NC(=N)N=C(N)N)c(C)c1	inactive
Cc1ccc(S(=O)(=O)Nc2ccc3c(c2)C(=O)N([C@@H](C)CO)C[C@H](C)[C@@H](CN(C)C(=O)Nc2cccc4ccccc24)O3)cc1	inactive
CC(C)N1C[C@H](C)[C@@H](CN(C)Cc2ccc(Oc3ccccc3)cc2)Oc2c(C(=O)Nc3ccncc3)cccc2C1=O	inactive
C[C@@H]1CCCCO[C@H](CN(C)Cc2ccc(Cl)c(Cl)c2)[C@@H](C)CN([C@@H](C)CO)C(=O)c2cc(NS(=O)(=O)c3ccccc3)ccc2O1	active
Cl.Nc1c2c(nc3ccccc13)CCCC2	active
C[C@@H]1CN([C@@H](C)CO)S(=O)(=O)c2ccc(C#CC(C)(C)O)cc2O[C@H]1CN(C)C(=O)C1CCCCC1	inactive
C[C@H]1CN([C@@H](C)CO)C(=O)c2cc(NC(=O)CCCCCC(=O)Nc3ccccc3N)ccc2O[C@H]1CN(C)CC1CCCCC1	active
C[C@@H]1CCCCO[C@H](CN(C)C(=O)Nc2ccccc2)[C@H](C)CN([C@H](C)CO)C(=O)c2cc(NC(=O)CCC(F)(F)F)ccc2O1	inactive
C[C@@H]1CN([C@@H](C)CO)C(=O)c2cc(NC(=O)Nc3ccc(C(F)(F)F)cc3)ccc2O[C@@H]1CN(C)S(=O)(=O)c1ccc(F)cc1	active
C[C@@H]1CCCCO[C@H](CN(C)S(=O)(=O)c2ccccc2)[C@H](C)CN([C@H](C)CO)C(=O)c2cc(NC(=O)Nc3ccccc3)ccc2O1	inactive
C[C@@H]1CN([C@H](C)CO)C(=O)c2cc(NS(=O)(=O)c3ccccc3)ccc2O[C@H]1CN(C)Cc1ccc(-c2ccccc2)cc1	inactive
CNC(=O)C(=O)Nc1ccc(C)c(F)c1	inactive
C[C@H]1CCCCO[C@@H](CN(C)C(=O)Nc2ccccc2)[C@@H](C)CN([C@@H](C)CO)C(=O)c2cc(NS(=O)(=O)c3ccc(Cl)cc3)ccc2O1	inactive
CNC(=N)NCCC[C@@H](N)C(=O)O	inactive
C#CC1(O)CCC2C3CCC4=CCCCC4C3C(=C)CC21CC (stereo not drawn)	inactive
Cc1ccc(S(=O)(=O)Nc2cccc3c2O[C@H](CN(C)C(=O)Nc2cccc4ccccc24)[C@@H](C)CN([C@@H](C)CO)C3=O)cc1	active
COc1cc([C@H]2OC[C@](O)(Cc3ccc(O[C@@H]4O[C@H](CO)[C@@H](O)[C@H](O)[C@H]4O)c(OC)c3)[C@@H]2CO)ccc1O	inactive
CC(C)(C)c1ccc(CSCc2nc3ccccc3[nH]2)cc1	active
COc1cc(C(=O)OCCCN2CCN(CCCOC(=O)c3cc(OC)c(OC)c(OC)c3)CC2)cc(OC)c1OC	inactive
C[C@@H]1CN([C@@H](C)CO)S(=O)(=O)c2ccc(C#Cc3ccc(F)cc3)cc2O[C@H]1CN(C)S(C)(=O)=O	inactive
Cc1cncc2cccc(S(=O)(=O)N3CC[C@H](N(C/C=C/c4ccc(Br)cc4)C/C=C/c4ccc(Br)cc4)C3)c12	inactive
C[C@H]1CCCCO[C@@H](CN(C)Cc2ccncc2)[C@@H](C)CN([C@@H](C)CO)C(=O)c2cc(NC(=O)CCC(F)(F)F)ccc2O1	inactive

SMILES	cytotoxicity call
C[C@@H]1CN([C@H](C)CO)C(=O)Cc2cc(NS(=O)(=O)c3ccc(F)cc3)ccc2O[C@H]1CN(C)CC1CC1	inactive
CC(=O)N1CCN(c2ccc(OCC3COC(Cn4ccnc4)(c4ccc(Cl)cc4Cl)O3)cc2)CC1 (stereo not drawn)	inactive
C[C@@H]1CN([C@H](C)CO)C(=O)Cc2cc(NC(=O)CCCCCC(=O)Nc3ccccc3N)ccc2O[C@H]1CN(C)Cc1ccc(C(F)(F)F)cc1	inactive
O=C(Nc1cccc2cccnc12)[C@@H]1[C@H](c2ccc(Br)cc2)CC(=O)N1C(=O)OCc1ccccc1	inactive
C[C@@H]1CN([C@H](C)CO)S(=O)(=O)c2ccc(-c3cccc(C(=O)N(C)C)c3)cc2O[C@@H]1CN(C)C(=O)Cc1ccccn1	inactive
C[C@@H]1CCCCO[C@H](CN(C)C(=O)Nc2ccc(C(F)(F)F)cc2)[C@@H](C)CN([C@H](C)CO)C(=O)c2cc(NS(=O)(=O)c3ccc(Cl)cc3)ccc2O1	inactive
C[C@@H]1CN([C@H](C)CO)C(=O)c2cccc(NC(=O)Nc3cccc4ccccc34)c2O[C@@H]1CN(C)S(=O)(=O)c1cccs1	active
Nc1nc(N)c2nc(CNc3ccc(C(=O)NC(CCC(=O)O)C(=O)O)cc3)cnc2n1 (stereo not drawn)	active
O=C1C[C@]2(c3ccc([N+](=O)[O-])cc3)C(=O)N(CC(F)(F)F)c3cc(CO)ccc3[C@H]2N1CC12CC3CC(CC(C3)C1)C2	inactive
O=C(NCc1nc2ccccc2[nH]1)C1=C[C@@H](c2ccc(Br)cc2)C[C@@H](OCc2ccc(CO)cc2)O1	active
C[C@H]1CN([C@@H](C)CO)C(=O)Cc2cc(NS(=O)(=O)c3ccc(F)cc3)ccc2O[C@@H]1CN(C)Cc1ccc(Oc2ccccc2)cc1	inactive
C[C@H]1CN([C@@H](C)CO)S(=O)(=O)c2ccc(C3=CCCC3)cc2O[C@H]1CN(C)C(=O)Cc1ccncc1	inactive
COCCN1C[C@H]2[C@H](OC)CCN(S(=O)(=O)c3cn(C)cn3)[C@H]2C1	inactive
C[C@@H]1CN([C@H](C)CO)C(=O)c2cc(NS(=O)(=O)c3ccccc3)ccc2O[C@@H](C)CCCCO[C@H]1CN(C)Cc1ccc(C(F)(F)F)cc1	active
C[C@H]1CN([C@@H](C)CO)C(=O)c2c(c3ccccc3n2C)-c2ccccc2CO[C@@H]1CN(C)Cc1ccc(O)cc1	inactive
C[C@@H]1CN([C@@H](C)CO)C(=O)c2cc(NC(=O)c3ccccc3)ccc2O[C@@H](C)CCCCO[C@H]1CN(C)Cc1ccc(C(F)(F)F)cc1	active
COC(=O)[C@@H](C)N(C#N)c1nc(C)cc(C)n1	inactive
C[C@@H]1CN([C@@H](C)CO)C(=O)CCCn2cc(nn2)CO[C@@H]1CN(C)C(=O)C1CC1	inactive
C[C@H]1CN([C@@H](C)CO)C(=O)Cc2cc(NC(=O)C3CC3)ccc2O[C@@H]1CN(C)S(=O)(=O)c1ccccc1	inactive
COc1ccc(NC(=O)N(C)C[C@@H]2Oc3ccc(NC(=O)C4CC4)cc3CC(=O)N([C@@H](C)CO)C[C@H]2C)cc1	inactive
CCc1nc2ccc(C(=O)Nc3ccc(OC)c(OC)c3)cn2c1N(CC)Cc1cccc(Br)c1	inactive
Cc1ccc(C(=O)N2c3ccccc3Sc3ccccc32)cc1	inactive
C[C@@H]1CN([C@H](C)CO)C(=O)c2cc(NC(=O)Nc3cccc4ccccc34)ccc2O[C@@H](C)CCCCO[C@H]1CN(C)C(=O)NC1CCCCC1	active
